{
  "source": "PubChem BioAssay (NCI)",
  "note": "The panel holds about 83,000 compounds, 20% with a hit somewhere; the sample as a whole holds those more often.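 48-hour exposure, single concentration, 96-well plates; percent growth endpoint where 0 means no net growth. Active: below 10.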 A number with no mark means an inactive call. The source made the active and inactive calls.",
  "data": [
    {"system": "HL-60(TB) leukemia", "experiment": "NCI-60 one-dose screen, 48 h (100 = growth as untreated, 0 = no growth, -100 = all killed)", "details": "10 µM unless noted", "values": [
      {"compound": "Cc1nc2cc(NC(=O)CN3CCN(CCN4C(=O)c5cccc6cccc(c56)C4=O)CC3)ccc2s1", "growth": "63.9%"},
      {"compound": "CCOC(=O)c1cc(C(=O)c2cc(OC)c(OC)c(OC)c2)n2ncc3ccccc3c12", "growth": "28.7%"},
      {"compound": "COc1ccc2c(c1)nnn1c3ncccc3c(N=O)c21", "growth": "-39.8% (active)"},
      {"compound": "Cc1nn(-c2ccccc2)c(Oc2ccccn2)c1-c1nc2ccccc2s1", "growth": "85.3%"},
      {"compound": "N#CC1=C(N)Oc2c(sc3c(F)cccc23)C1c1ccc(F)cc1", "note": "(stereo not drawn)", "growth": "5.96% (active)"},
      {"compound": "Cc1ccc(C(=O)Nc2ccccc2C(=O)N/N=C(\\c2ccccc2)c2ccccn2)cc1", "growth": "2.36% (active)"},
      {"compound": "CC(C)c1ccc(NC(=O)Nc2ccc(NC(=O)CCCC(=O)NOCc3ccccc3)cc2)cc1", "growth": "17.9%"},
      {"compound": "c1ccc2c(c1)CCN(NCCN1CCCC1)C2", "growth": "96.9%"},
      {"compound": "N#CCCN(NC(=O)OCc1ccccc1)C(=O)OCc1ccccc1", "growth": "115%"},
      {"compound": "CCCCCCCCCCCCCCCC(N)c1ccccc1", "note": "(stereo not drawn)", "growth": "-14.3% (active)"},
      {"compound": "C#COc1cccc(Nc2ncnc3ncc(NC(=O)CCl)cc23)c1", "growth": "-1.51% [6.25 µM] (active)"},
      {"compound": "COc1ccc(C2=C(c3cc(OC)c(OC)c(OC)c3)C(=O)CC2)cc1", "growth": "11.1%"},
      {"compound": "Oc1ccc(N=Nc2ccc(Br)cc2)c(O)c1", "growth": "-21.8% (active)"},
      {"compound": "CC(=O)Nc1ccc(Sc2ccc(NC(C)=O)cc2)cc1", "growth": "73.1%"},
      {"compound": "CC(=O)Nc1ccc(S(N)(=O)=O)cc1", "growth": "101%"},
      {"compound": "O=C(O)c1ccc(-n2cc(CNc3ccc(Oc4ccccc4)cc3)c(-c3ccccc3)n2)cc1", "growth": "92.5%"},
      {"compound": "Oc1c(Cl)cc(Cl)c2ccc(Cn3cc(-c4cc(C(F)(F)F)cc(C(F)(F)F)c4)nn3)nc12", "growth": "-13.7% (active)"},
      {"compound": "Cc1cc(Cl)nc(N(CCCNc2ccnc3cc(Cl)ccc23)Cc2cccs2)n1", "growth": "-41.4% (active)"},
      {"compound": "Cc1ccc(NC(=O)N[C@@H](Cc2cc(F)cc(F)c2)C(=O)N[C@@H]2C(=O)N3CCC[C@H]3C(=O)N3CCOC[C@H]3C(=O)N[C@@H](C)C(=O)N3C[C@H](C)C[C@H]3C(=O)O[C@H]2C)cc1", "growth": "14.5%"},
      {"compound": "Clc1ccc2c(c1)C(N1CCNCC1)=Nc1ccccc1O2", "growth": "50.7%"},
      {"compound": "Nc1ccccc1SC(CC(=O)c1ccccc1)c1c(Cl)cccc1Cl", "note": "(stereo not drawn)", "growth": "54.8%"},
      {"compound": "COc1ccc(/C=C(/C(=O)N2CCN(c3ccccc3)CC2)c2cc(OC)c(OC)c(OC)c2)cc1N", "growth": "-37.5% (active)"},
      {"compound": "Oc1c(C(Nc2cccc3ccccc23)c2ccccc2)ccc2cccnc12", "note": "(stereo not drawn)", "growth": "-37.4% (active)"},
      {"compound": "O=C1Nc2cc(-c3ccncc3)ccc2/C1=C/c1ccc[nH]1", "growth": "99.9%"},
      {"compound": "CN1CCN(Cc2ccc(NC(=O)c3nc4ccc5[nH]ncc5c4c4c3CCC4)cc2C(F)(F)F)CC1", "growth": "-59.1% (active)"},
      {"compound": "CCN(CC)CCOc1nc2cc(OC)c(OC)cc2c2c1-c1ccc(OC)cc1C2=O", "growth": "93.4%"},
      {"compound": "CCCCCCCCCCCCc1ccc([N+](CC)(CC)CC)cc1", "growth": "-10.9% (active)"},
      {"compound": "C=C(C)[C@@H]1CC[C@]2(CO)CC[C@]3(C)[C@H](CC[C@@H]4[C@@]5(C)CC[C@H](NCO)C(C)(C)[C@@H]5CC[C@]43C)[C@@H]12", "growth": "-52% (active)"}
    ]}
  ]
}
